This is a sample that favours compounds with a hit; in the whole collection about 1.5% have one here.
TrxR1 substrate: rat thioredoxin reductase 1 substrate activity; O89049; purified TrxR1 substrate turnover, NADPH consumption readout; Potency, µM (top dose mostly 114 µM), for the others: top-dose activity change, negative = substrate turnover; 390,000 tested, 0.01% active; also: potency is read from the fitted curve at half-maximal effect; nearly all actives have a fitted effect of over 50% in size
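Rat TrxR1, dispensed at 90 nM, was prereduced with 400 uM NADPH (final) for 5 min at ~22 deg C, then incubated with compound 15 min before 400 uM selenite. A first-read NADPH fluorescence drop versus no-compound background flagged substrates.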
GALK inh: blocks human galactokinase activity. 270,000 tested, 0.007% active. P51570. Purified GALK, Kinase-Glo residual ATP luminescence. Potency, µM (top dose mostly 57.5 µM), for the others: at the highest dose activity change, negative = inhibition, hits mostly inhibitors; also: potency is read from the fitted curve at half-maximal effect
Target sequence (P51570 whole entry, looked up): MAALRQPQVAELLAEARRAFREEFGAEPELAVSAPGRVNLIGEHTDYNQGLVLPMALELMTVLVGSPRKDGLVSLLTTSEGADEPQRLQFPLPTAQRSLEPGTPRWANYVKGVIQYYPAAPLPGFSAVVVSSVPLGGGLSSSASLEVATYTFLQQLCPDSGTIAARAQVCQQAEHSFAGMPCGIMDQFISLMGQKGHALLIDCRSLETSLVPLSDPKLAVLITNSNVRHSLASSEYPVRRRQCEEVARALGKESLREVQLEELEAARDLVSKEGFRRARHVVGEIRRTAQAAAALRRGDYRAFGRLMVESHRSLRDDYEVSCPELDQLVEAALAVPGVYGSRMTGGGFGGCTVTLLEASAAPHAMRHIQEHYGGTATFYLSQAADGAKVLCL
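5 nM enzyme, 35 uM ATP, 100 uM galactose, 20 mM HEPES pH8.0, 5 mM MgCl2; 1 h RT; residual ATP by Kinase-Glo Plus luminescence, qHTS format.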
Coupling enz: inhibits coupling enzyme system, counter-screen for aldolase hits; AID 2472; 290,000 tested, 0.67% active; coupling enzyme system counterscreen, AmpLite Red fluorescence; activity change, negative = inhibition, % at 58.2 µM, hits read low; in the data active = activity change below about -30%
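Activity here indicates interference with the coupling reaction, not aldolase inhibition. Compounds at 57.5 uM final met coupling enzymes for 10 min at RT; substrate and AmpLite Red detection followed, with a 525/598 nm fluorescence read after 20 min.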
rTrxR1 inhibitor: blocks rat thioredoxin reductase 1 | O89049 | recombinant rTrxR1, NADPH fluorescence consumption, selenite substrate | Potency, µM (top dose mostly 114 µM), for the others: top-dose activity change, negative = inhibition, actives largely listed as inhibitors | 390,000 tested, 1% active | AID 588453; also: potency is read from the fitted curve at half-maximal effect; nearly all actives have a fitted effect of over 65% in size
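Rat TrxR1 (90 nM in the dispensed reagent) was pre-reduced with 400 uM NADPH for 5 min at room temperature, then incubated with compound for 15 min. After 400 uM selenite was added, NADPH fluorescence (Ex 340/Em 450 nm) was followed for 8 min.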
USP1-UAF1 inh: blocks the human USP1/UAF1 deubiquitinase complex; O94782; recombinant USP1/UAF1, Ub-Rhodamine cleavage fluorescence; Potency, µM (titrated, usually from 57.1 µM), for the others: at the highest dose activity change, negative = inhibition, hits mostly inhibitors; 390,000 tested, 0.23% active; AID 743255; also: potency is read from the fitted curve at half-maximal effect; nearly all actives have a fitted effect of over 60% in size
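USP1/UAF1 complex (1 nM) preincubated 15 min at room temperature with compound, then Ub-Rho substrate (150 nM final) added. Kinetic fluorescence at 480/540 nm over 6 reads at 60 s intervals; 50 mM HEPES pH 7.8, 0.5 mM EDTA, 0.1 mg/ml BSA, 1 mM TCEP, 0.01% Tween-20.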
* marks the source's active call; other numbers are inactive results; ! = repeats disagree; [ ] = dose if it differs, or a comment. Unless noted, calls follow the shape of the dose curve; as a rule, active = well fitted curve in the direction sought with a large enough effect; inconclusive = small, poorly fitted or top-dose-only effect, or another doubt; inactive = no such curve, though single readings can be large; an effect the other way counts as inactive or inconclusive. % is scaled to controls: 0 for no effect and ±100 for the full control effect.

Screening O=C1NC(=O)N(c2ccccc2F)C(=O)/C1=C/c1ccc(Oc2ccc([N+](=O)[O-])cn2)cc1 returned TrxR1 substrate 3.6%, GALK inh 3.2%, Coupling enz 4.3, rTrxR1 inhibitor 3.55µM* and USP1-UAF1 inh -22.0%.
N#CC(C#N)=Cc1ccc([N+](=O)[O-])c(O)c1 was read as Coupling enz -27.7 and rTrxR1 inhibitor inconclusive.
Screening C[C@@H](NC(=O)[C@@H](N)Cc1ccc(O)cc1)C(=O)NCC(=O)N(C)[C@@H](Cc1ccccc1)C(=O)NCCO returned Coupling enz 2.9.
`C=C1[C@@H](C)[C@H]2[C@H](Cc3ccccc3)NC(=O)[C@]23OC(=O)/C=C/[C@H](O)CCC[C@@H](C)C/C=C/[C@H]3[C@@H]1O` gave TrxR1 substrate 3.8%, GALK inh -2.2%, Coupling enz 1.7, rTrxR1 inhibitor 50.1µM*! and USP1-UAF1 inh -9.0%.
COc1cc2c(cc1/C=C/[N+](=O)[O-])OCO2 was read as TrxR1 substrate 5.3%, GALK inh -1.6%, Coupling enz -3.2, rTrxR1 inhibitor inconclusive and USP1-UAF1 inh -21.8%.
`O=C(c1cc2cc(Cl)ccc2[nH]1)N1CCC2(CC1)OCCO2` gave TrxR1 substrate -4.8%, GALK inh -2.6%, rTrxR1 inhibitor 44.7µM* and USP1-UAF1 inh -2.4%.
`O=C(c1cc2cc(F)ccc2[nH]1)N1CCC2(CC1)OCCO2` gave TrxR1 substrate -0.2%, GALK inh -9.6%, rTrxR1 inhibitor 13.6% and USP1-UAF1 inh -6.2%.
`O=C1NC(=O)C2(CCCc3ccc(N(CCCl)CCCl)cc32)N1` (stereo not drawn) gave TrxR1 substrate 2.8%, rTrxR1 inhibitor 20µM* and USP1-UAF1 inh 0.7%.
For N#CC1=C(N)Oc2n[nH]c(-c3cccs3)c2C1c1ccco1 (stereo not drawn) the results were TrxR1 substrate -6.5%, GALK inh 0.4%, Coupling enz -31.0*, rTrxR1 inhibitor inconclusive and USP1-UAF1 inh inconclusive.
For C[C@]12CC[C@@H]3c4ccc(O)c(O)c4CC[C@H]3[C@@H]1CC[C@@H]2O the results were TrxR1 substrate 0.6%, GALK inh 5.6%, Coupling enz -47.4*, rTrxR1 inhibitor inconclusive and USP1-UAF1 inh inconclusive.
Cc1ccc(S(=O)(=O)N(CC(=O)NCCSc2ccc(Cl)cc2)c2ccccc2C)cc1 was read as TrxR1 substrate -5.4%, rTrxR1 inhibitor 5.0% and USP1-UAF1 inh inconclusive.
Screening COc1cc(O)c(C(=O)O)c(-c2cc(O)c(O)cc2C)c1 returned TrxR1 substrate 0.4%[57.1 µM], GALK inh -6.2%, Coupling enz 3.4, rTrxR1 inhibitor 0.794µM* and USP1-UAF1 inh -20.1%.
COc1ccc(OC)c(N2C(=O)/C(=C/c3ccco3)C(=O)NC2=S)c1 was read as TrxR1 substrate -9.8%, GALK inh -19.6%, Coupling enz 0.1, rTrxR1 inhibitor 28.2µM* and USP1-UAF1 inh 15.8µM*.
For Nc1ccc2c3c(cccc13)-c1ccccc1-2 the results were TrxR1 substrate -3.4%, rTrxR1 inhibitor -1.8% and USP1-UAF1 inh 5.62µM*.
`c1ccc2c(c1)c1cccc3ccc4cccc2c4c31` gave TrxR1 substrate 151.9%, rTrxR1 inhibitor 51.3% and USP1-UAF1 inh -25.5%.
`COc1cc(/C=C2\C(=O)NC(=O)N(c3ccccc3)C2=O)cc(OC)c1O` gave TrxR1 substrate -15.3%, GALK inh -2.2%, Coupling enz -32.9*, rTrxR1 inhibitor 25.1µM* and USP1-UAF1 inh -4.3%.
Cc1cccc(N2C(=O)/C(=C/c3ccc(CN(CCC#N)S(C)(=O)=O)o3)C(=O)NC2=S)c1 was read as TrxR1 substrate -16.0%, GALK inh -2.9%, Coupling enz -0.8, rTrxR1 inhibitor 7.94µM* and USP1-UAF1 inh 25.1µM*.
N#CC1=C(N)Oc2n[nH]c(-c3cccs3)c2C1c1ccsc1 (stereo not drawn) was read as TrxR1 substrate -2.3%, GALK inh -1.7%, Coupling enz -13.9, rTrxR1 inhibitor inconclusive and USP1-UAF1 inh -21.0%.
Screening CC1[C@H]2Cc3ccc(O)cc3[C@]1(C)CCN2C (stereo partly drawn) returned TrxR1 substrate -6.3%, rTrxR1 inhibitor -1.8% and USP1-UAF1 inh -13.2%.

Screening data as filed in PubChem.
